PPC-1+TRAIL kill: PPC-1 cancer cell killing with TRAIL present | PPC-1 cells + TRAIL, ATPLite viability luminescence | cell killing (% activity), % at 4 µM or 5 µM | hit rate 0.41% among 220,000;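 active means cell killing above 50% in the first pass at 4 µM, then a duplicate retest at 5 µM averaging 50% or more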
SENP7 block: blocks the human protease SENP7; hit rate 1.5% among 330,000; recombinant SENP7, Z-RLRGG-aminoluciferin luminescence, 40 min; AID 434973; inhibition, % at 5 µM;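 active means inhibition above about 50% at the single test dose, limit read from the data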
Target sequence (Q9BQF6 706-1050 limits assumed): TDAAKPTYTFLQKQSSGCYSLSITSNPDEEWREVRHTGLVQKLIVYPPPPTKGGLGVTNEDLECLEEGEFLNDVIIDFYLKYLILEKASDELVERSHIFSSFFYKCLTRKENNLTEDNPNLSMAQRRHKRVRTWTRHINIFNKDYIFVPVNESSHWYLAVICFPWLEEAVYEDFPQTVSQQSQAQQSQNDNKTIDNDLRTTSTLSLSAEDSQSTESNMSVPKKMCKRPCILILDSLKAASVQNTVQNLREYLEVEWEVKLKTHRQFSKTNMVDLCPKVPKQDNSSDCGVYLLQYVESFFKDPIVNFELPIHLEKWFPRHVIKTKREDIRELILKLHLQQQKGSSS
SENP6 block: blocks the human protease SENP6 | Q9GZR1 | Recombinant SENP6 catalytic domain, aminoluciferin luminescence | inhibition, % at 10 µM | hit rate 1.8% among 330,000 | AID 2599;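 active means inhibition above about 50% at the single tested dose, limit read from the data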
SENP8 block-1: SENP8 (human) protease inhibition | Q96LD8 | recombinant SENP8, Nedd8 substrate fluorescence | inhibition, % at 20 µM | hit rate 0.64% among 360,000 | AID 602440; in the data active means inhibition mostly above about 40%, no sharp cut-off; inactive means mostly below about 27%
C8 TRAIL sens: caspase-8 TRAIL sensitization; NB7+C8 cells + TRAIL, ATPlite viability luminescence; inhibition (viability loss, TRAIL sensitization), % at 10 µM; hit rate 1% among 360,000;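 active means compounds causing at least 50% loss of cell viability in the single-dose screen, relative to plate controls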
SENP8 block-2: blocks the human protease SENP8; purified SENP8, Z-RLRGG-aminoluciferin cleavage, luminescence; inhibition, % at 10 µM; hit rate 1.2% among 330,000; AID 2540; in the data active means inhibition above about 50%
Numbers stand for hits; . = inactive; / = no result given. Most compounds without a hit are left out; they make up all but 3% or so of the library.

SMILES | PPC-1+TRAIL kill | SENP7 block | SENP6 block | SENP8 block-1 | C8 TRAIL sens | SENP8 block-2
O=[N+]([O-])c1ccccc1C1Nc2cccc3cccc(c23)N1 | . | . | . | 50.6 | . | .
O=C(/C=C/c1ccc(F)cc1)c1ccc(N2CCOCC2)cc1 | . | 78 | 80 | . | . | .
COc1ccc(NC(=O)c2cccc(N3C(=O)C4C5C=CC(C5)C4C3=O)c2)cc1Cl (stereo not given) | / | . | . | . | . | .
OCC1OC(n2ccc3c2ncn2ncnc32)C(O)C1O (stereo not given) | / | / | / | . | 81.8 | /
CCNC(=O)OCCC12CC3CC(CC(C3)C1)C2 | . | / | / | . | . | /
CC(=O)Nc1ccc(NC(=O)CSc2nnc(NC(=O)c3ccccc3F)s2)cc1 | / | / | / | . | 66 | /
Cc1cc(NC2=CC(=O)C(=O)c3ccccc32)no1 | / | / | / | . | 72 | /
Cc1ccc(Cn2ccsc2=NC(=O)COC(=O)c2ccc(NC(=O)CC#N)cc2)cc1 | / | . | . | . | . | .
Cc1ccsc1C(=O)Nc1ccc(F)c([N+](=O)[O-])c1 | . | 71.3 | 76.9 | . | . | 53.3
CCCCCCCCOC(=O)c1c(CSC(=N)N)n(C)c2cc(Br)c(OC(C)=O)cc12 | . | . | . | . | 92.4 | .
Cc1ccc(C23CC4CC(CC(C(=O)OCC(=O)NC5CCS(=O)(=O)C5)(C4)C2)C3)cc1 (stereo not given) | . | . | . | . | . | .
Cc1ccc(CC#N)c(-c2c(CC#N)ccc(C)c2C)c1C | / | / | / | . | . | /
CCCCCCCNC(=O)C1(CC2CC(c3cccc(Br)c3)=NO2)CCNCC1 (stereo not given) | / | . | . | . | 87 | .
Cc1ccc2nc(-c3ccc(SCC(=O)N4CCc5ccccc54)nc3)[nH]c2c1 | 55.8 | . | . | . | 65.4 | .
Cc1cc(C)n2[nH]c(=O)c(N=Nc3ccccc3)c2n1 | . | . | . | . | . | .
CC(C)c1nnc(NC(=O)c2nc(S(=O)(=O)Cc3ccccc3)ncc2Cl)s1 | / | . | . | . | 94 | .
COc1ccccc1-c1noc2c1C(=O)NCC2 | / | / | / | . | . | /
NC(=NCc1ccco1)NC(=O)c1ccc(Cl)cc1 | / | . | . | . | . | .
COC(=O)c1cc(C(=O)Nc2nc3ccccc3[nH]2)cc([N+](=O)[O-])c1 | / | . | . | . | . | .
Nc1ccccc1C#CC(=O)c1ccccc1 | / | . | . | . | 64 | .
CCOC(=O)c1c(CSC(=N)N)n(-c2ccc(Br)cc2)c2cc(Br)c(OC(C)=O)cc12 | . | / | / | . | . | /
O=C1c2ccccc2C(c2nnnn2Cc2ccccc2)N1CCCN1CCOCC1 (stereo not given) | / | / | / | . | . | /
C/C(CC(=O)Nc1ccc(C)c(Cl)c1)=N\NC(=O)c1ccccn1 | / | . | . | . | . | .
CN(C)c1ccc(NC(=O)c2cccc(C(=O)Nc3ccc(N(C)C)cc3)n2)cc1 | . | . | . | . | 53 | .
O=[N+]([O-])c1ccc(N=Nc2ccc(O)c3ccccc23)cc1 | / | / | / | 44.9 | 62.6 | /
SMILES | PPC-1+TRAIL kill | SENP7 block | SENP6 block | SENP8 block-1 | C8 TRAIL sens | SENP8 block-2
c1ccc(-c2noc(-c3cccc4ccccc34)n2)cc1 | . | . | . | . | . | .
COCCSc1nnc(NC(=O)COc2ccc3c(c2)OCO3)s1 | / | . | . | . | . | .
CCOc1ccc2nc(NC(=O)CN3CCC(n4nnc5cc(C(F)(F)F)ccc54)CC3)sc2c1 | . | . | . | . | 56 | .
CCOC(=O)c1cc2c(=O)n3ccccc3nc2n(Cc2ccco2)c1=NC(=O)c1ccc(OC)cc1OC | . | . | . | . | . | .
CC(=O)N1N=C(c2ccc(C)cc2)OC1c1ccc(C)cc1 (stereo not given) | . | . | . | . | . | .
CN1C(=S)SC(N(O)C(=O)Nc2cccc3ccccc23)C1(C)C (stereo not given) | . | . | 57.5 | . | . | .
Brc1ccc(-c2nnc(-c3cccc(Br)c3)o2)cc1 | . | . | . | . | . | .
CC(C)Cc1nc2oc3c(Cl)ncnc3c2c2c1CCCC2 | . | . | . | . | 67 | .
Cc1cc(C)n2[nH]c(=O)c(N=Nc3cccc(Cl)c3)c2n1 | . | . | . | 48 | . | .
CCOc1ccc(/C=C/C(=O)N(CC)CC(=O)Nc2ccc3c(c2)OCCO3)cc1OCC | / | . | . | . | . | .
CC(Sc1ccc(S(=O)(=O)N2CCCCC2)cn1)C(N)=O (stereo not given) | / | / | / | . | . | /
COCCNC(=S)Nc1ccc2nsnc2c1 | . | . | . | . | . | .
COc1ccc(-c2ncncc2-c2csc(C)n2)c(O)c1OC | . | . | . | . | . | .
